From ChEMBL document CHEMBL1961873, “Compounds: GSK PKIS; Assays: Nanosyn kinase panel” (2012)

Key:
[1] = molecular target: Protein kinase C gamma type (Homo sapiens) (UniProt P05129); conditions: at 1 µM;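 further: each value is an averaged percent inhibition of the enzyme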
[2] = molecular target: T1, Protein kinase C iota type (Homo sapiens) (UniProt P41743); conditions: at 0.1 µM
T1 sequence (whole entry): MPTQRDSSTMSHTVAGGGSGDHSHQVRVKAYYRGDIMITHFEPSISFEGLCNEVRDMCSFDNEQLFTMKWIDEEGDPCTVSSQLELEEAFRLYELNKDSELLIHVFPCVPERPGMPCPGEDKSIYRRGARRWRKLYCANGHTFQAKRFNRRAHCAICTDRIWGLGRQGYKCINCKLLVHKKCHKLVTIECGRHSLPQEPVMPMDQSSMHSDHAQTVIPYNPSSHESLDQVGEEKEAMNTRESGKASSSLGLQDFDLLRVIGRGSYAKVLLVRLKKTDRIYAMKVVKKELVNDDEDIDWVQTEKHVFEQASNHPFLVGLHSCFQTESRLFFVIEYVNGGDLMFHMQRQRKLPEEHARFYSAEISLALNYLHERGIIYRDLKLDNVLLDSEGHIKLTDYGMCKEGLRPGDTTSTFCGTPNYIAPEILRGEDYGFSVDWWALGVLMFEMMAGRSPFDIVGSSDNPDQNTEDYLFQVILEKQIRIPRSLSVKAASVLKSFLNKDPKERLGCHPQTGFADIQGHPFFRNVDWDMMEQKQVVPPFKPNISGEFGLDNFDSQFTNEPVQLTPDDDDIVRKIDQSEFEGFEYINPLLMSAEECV

[3] = molecular target: T1, Protein kinase C iota type (Homo sapiens); conditions: at 1 µM
[4] = molecular target: Protein kinase C theta type (Homo sapiens) (UniProt Q04759); conditions: at 0.1 µM
Sequence of Protein kinase C theta type (Homo sapiens) (Q04759 whole entry, looked up): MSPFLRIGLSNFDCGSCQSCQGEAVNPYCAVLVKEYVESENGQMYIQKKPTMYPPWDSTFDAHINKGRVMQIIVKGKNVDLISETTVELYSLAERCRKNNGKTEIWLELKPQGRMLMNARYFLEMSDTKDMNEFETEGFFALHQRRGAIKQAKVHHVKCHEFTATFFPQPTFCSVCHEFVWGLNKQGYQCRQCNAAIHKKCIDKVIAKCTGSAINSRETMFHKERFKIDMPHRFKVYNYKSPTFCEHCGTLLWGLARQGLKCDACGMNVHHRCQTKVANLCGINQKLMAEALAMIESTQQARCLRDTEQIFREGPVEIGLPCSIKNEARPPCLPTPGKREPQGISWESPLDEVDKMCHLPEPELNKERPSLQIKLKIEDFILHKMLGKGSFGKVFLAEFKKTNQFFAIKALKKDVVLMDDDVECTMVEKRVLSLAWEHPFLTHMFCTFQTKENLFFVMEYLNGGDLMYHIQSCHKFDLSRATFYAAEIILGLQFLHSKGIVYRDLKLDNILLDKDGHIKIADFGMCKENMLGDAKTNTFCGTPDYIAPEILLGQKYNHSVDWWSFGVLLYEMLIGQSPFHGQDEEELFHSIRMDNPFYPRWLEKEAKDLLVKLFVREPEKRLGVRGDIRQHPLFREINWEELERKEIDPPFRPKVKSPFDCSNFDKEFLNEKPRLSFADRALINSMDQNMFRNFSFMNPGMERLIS

[5] = molecular target: Protein kinase C theta type (Homo sapiens) (UniProt Q04759); conditions: at 1 µM
[6] = molecular target: Protein kinase C beta type (Homo sapiens) (UniProt P05771); conditions: at 0.1 µM
Sequence of Protein kinase C beta type (Homo sapiens) (P05771 2-671 limits assumed): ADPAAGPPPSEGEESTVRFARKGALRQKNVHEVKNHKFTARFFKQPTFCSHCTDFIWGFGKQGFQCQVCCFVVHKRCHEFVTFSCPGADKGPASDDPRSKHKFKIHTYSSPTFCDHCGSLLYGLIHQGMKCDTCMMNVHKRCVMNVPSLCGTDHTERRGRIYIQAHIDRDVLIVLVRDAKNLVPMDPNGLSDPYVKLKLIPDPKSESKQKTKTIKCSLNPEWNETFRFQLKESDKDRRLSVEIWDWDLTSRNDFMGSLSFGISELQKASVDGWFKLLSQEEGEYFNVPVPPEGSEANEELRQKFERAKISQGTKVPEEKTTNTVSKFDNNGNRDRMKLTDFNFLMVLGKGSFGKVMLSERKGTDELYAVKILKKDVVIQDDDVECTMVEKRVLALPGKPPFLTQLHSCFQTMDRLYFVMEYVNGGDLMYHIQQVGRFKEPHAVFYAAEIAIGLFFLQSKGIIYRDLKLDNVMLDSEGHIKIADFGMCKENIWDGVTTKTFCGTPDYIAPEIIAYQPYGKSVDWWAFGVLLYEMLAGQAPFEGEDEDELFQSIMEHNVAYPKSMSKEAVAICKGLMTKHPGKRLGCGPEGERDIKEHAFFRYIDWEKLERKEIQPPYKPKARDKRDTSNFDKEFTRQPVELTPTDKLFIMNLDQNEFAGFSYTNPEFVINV

[7] = molecular target: Protein kinase C beta type (Homo sapiens) (UniProt P05771); conditions: at 1 µM
[8] = molecular target: T2, Serine/threonine-protein kinase D1 (Homo sapiens) (UniProt Q15139); conditions: at 0.1 µM
T2 sequence (whole entry): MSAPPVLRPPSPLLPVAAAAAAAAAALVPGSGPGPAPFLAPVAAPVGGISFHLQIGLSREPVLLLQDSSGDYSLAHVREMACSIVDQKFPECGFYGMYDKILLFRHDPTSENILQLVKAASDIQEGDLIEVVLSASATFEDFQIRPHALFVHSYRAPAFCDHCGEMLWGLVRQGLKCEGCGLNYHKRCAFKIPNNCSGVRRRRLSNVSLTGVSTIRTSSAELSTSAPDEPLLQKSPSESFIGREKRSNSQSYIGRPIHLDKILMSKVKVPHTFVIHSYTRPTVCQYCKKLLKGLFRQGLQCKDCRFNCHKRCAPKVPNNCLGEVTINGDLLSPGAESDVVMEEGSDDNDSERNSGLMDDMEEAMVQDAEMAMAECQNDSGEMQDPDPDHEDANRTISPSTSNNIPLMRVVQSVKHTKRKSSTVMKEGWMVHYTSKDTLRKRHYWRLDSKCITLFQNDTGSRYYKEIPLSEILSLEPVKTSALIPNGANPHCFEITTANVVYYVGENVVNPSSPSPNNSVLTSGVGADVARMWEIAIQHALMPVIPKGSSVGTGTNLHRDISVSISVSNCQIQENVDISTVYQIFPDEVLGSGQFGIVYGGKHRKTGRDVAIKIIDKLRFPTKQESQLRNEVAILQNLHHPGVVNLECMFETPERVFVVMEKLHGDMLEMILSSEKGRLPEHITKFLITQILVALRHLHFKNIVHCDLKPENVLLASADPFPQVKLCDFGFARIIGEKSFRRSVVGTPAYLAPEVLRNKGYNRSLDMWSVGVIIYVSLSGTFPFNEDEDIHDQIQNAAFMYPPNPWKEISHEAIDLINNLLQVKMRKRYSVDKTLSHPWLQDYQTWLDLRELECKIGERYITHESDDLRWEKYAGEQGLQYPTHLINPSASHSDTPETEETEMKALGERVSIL

[9] = molecular target: T2, Serine/threonine-protein kinase D1 (Homo sapiens); conditions: at 1 µM
[10] = molecular target: T3, Serine/threonine-protein kinase D2 (Homo sapiens) (UniProt Q9BZL6); conditions: at 0.1 µM
T3 sequence (whole entry): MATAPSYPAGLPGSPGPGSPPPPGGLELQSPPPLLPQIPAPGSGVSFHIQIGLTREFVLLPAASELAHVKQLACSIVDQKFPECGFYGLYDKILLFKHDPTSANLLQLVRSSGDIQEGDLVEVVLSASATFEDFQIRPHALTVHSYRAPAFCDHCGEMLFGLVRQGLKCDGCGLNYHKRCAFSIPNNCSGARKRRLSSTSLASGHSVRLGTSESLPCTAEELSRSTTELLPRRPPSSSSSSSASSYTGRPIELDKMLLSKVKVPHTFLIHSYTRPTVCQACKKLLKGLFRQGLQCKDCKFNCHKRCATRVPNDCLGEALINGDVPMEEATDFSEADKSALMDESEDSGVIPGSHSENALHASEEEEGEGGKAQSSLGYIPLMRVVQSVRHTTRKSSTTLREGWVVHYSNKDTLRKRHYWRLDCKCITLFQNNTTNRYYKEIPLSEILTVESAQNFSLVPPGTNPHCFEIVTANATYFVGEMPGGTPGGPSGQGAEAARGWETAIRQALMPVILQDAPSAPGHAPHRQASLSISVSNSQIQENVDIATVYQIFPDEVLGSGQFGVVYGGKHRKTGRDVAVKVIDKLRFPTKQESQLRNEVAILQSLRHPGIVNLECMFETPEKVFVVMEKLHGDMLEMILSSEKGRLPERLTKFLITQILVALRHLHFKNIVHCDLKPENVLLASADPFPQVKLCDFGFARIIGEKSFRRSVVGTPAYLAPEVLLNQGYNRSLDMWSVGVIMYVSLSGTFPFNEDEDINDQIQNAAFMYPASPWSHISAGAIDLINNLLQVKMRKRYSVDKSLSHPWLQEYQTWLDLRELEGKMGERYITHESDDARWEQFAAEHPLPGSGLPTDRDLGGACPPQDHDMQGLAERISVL

[11] = molecular target: T3, Serine/threonine-protein kinase D2 (Homo sapiens); conditions: at 1 µM
[12] = molecular target: T4, Serine/threonine-protein kinase D3 (Homo sapiens) (UniProt O94806); conditions: at 0.1 µM
T4 sequence (whole entry): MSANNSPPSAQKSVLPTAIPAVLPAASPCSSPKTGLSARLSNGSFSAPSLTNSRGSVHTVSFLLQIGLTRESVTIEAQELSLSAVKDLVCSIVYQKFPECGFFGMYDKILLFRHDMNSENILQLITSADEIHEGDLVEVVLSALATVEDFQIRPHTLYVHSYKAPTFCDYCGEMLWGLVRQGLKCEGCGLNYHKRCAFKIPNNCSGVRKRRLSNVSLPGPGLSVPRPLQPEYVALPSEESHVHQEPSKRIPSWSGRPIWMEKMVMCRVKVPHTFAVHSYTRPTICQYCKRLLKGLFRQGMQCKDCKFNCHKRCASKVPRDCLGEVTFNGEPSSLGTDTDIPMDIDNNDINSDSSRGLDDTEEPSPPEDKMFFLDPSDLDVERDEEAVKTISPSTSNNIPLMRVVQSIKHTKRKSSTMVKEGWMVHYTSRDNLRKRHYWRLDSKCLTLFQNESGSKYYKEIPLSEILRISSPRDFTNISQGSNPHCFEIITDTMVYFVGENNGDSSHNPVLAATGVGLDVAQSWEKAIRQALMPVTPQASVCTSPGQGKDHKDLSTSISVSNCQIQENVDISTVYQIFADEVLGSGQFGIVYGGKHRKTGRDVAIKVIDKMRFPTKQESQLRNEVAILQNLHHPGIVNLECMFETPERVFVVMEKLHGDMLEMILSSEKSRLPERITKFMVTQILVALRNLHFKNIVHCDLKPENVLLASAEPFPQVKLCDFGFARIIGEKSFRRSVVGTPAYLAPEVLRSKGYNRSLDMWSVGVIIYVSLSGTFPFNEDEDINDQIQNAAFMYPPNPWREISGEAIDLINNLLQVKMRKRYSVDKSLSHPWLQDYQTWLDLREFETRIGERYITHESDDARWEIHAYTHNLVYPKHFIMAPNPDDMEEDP

[13] = molecular target: T4, Serine/threonine-protein kinase D3 (Homo sapiens); conditions: at 1 µM
[14] = molecular target: T5, cGMP-dependent protein kinase 1 (Homo sapiens) (UniProt Q13976); conditions: at 0.1 µM
T5 sequence (whole entry): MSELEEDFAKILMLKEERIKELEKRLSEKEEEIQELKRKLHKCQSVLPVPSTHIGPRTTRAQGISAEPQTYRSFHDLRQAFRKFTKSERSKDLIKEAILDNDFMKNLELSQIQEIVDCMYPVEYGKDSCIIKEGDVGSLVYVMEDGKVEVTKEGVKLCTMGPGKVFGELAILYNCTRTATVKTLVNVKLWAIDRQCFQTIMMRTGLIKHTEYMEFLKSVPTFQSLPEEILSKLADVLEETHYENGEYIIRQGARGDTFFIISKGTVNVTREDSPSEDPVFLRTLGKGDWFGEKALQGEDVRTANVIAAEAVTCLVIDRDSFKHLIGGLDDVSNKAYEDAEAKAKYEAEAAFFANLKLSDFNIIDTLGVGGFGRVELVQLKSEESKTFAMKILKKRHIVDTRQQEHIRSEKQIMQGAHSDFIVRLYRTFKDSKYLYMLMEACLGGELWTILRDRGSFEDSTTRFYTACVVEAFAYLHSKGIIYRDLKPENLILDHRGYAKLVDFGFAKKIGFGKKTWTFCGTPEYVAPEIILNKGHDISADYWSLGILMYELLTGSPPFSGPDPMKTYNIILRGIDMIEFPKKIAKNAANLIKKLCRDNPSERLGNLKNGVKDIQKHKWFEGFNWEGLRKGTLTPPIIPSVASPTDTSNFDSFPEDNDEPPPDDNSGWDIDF

[15] = molecular target: T5, cGMP-dependent protein kinase 1 (Homo sapiens); conditions: at 1 µM
[16] = molecular target: T6, cGMP-dependent protein kinase 2 (Homo sapiens) (UniProt Q13237); conditions: at 0.1 µM
T6 sequence (whole entry): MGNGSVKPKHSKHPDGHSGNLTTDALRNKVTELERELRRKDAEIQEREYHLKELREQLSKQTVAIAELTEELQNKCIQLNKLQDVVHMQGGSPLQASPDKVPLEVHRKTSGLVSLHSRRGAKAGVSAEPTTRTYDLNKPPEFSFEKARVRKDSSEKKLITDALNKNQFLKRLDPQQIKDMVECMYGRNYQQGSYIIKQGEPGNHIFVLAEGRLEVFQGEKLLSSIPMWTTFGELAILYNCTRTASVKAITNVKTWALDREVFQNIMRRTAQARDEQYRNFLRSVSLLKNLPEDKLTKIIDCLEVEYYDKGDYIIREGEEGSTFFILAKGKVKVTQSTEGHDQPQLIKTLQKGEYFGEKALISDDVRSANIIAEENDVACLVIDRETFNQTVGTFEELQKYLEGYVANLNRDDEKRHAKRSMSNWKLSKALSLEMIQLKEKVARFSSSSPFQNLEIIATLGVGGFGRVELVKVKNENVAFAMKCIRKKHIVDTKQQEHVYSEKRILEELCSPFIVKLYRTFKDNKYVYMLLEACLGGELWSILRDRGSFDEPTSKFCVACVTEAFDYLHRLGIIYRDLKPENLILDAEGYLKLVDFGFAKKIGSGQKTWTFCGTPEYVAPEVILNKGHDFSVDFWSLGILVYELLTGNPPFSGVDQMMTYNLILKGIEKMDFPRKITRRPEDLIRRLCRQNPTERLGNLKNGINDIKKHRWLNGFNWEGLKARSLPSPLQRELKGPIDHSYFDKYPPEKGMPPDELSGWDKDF

[17] = molecular target: T6, cGMP-dependent protein kinase 2 (Homo sapiens); conditions: at 1 µM
[18] = molecular target: T7, cAMP-dependent protein kinase catalytic subunit PRKX (Homo sapiens) (UniProt P51817); conditions: at 0.1 µM
T7 sequence (whole entry): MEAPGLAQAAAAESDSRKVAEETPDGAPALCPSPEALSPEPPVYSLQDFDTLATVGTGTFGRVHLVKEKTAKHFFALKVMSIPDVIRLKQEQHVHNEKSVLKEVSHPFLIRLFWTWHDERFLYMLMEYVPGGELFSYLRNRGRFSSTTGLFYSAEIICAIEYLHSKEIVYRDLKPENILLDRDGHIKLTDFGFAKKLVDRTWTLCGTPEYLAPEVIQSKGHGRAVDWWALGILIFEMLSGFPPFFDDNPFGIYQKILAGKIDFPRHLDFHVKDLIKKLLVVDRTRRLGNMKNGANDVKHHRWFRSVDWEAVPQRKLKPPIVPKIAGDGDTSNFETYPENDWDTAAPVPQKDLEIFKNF

[19] = molecular target: T7, cAMP-dependent protein kinase catalytic subunit PRKX (Homo sapiens); conditions: at 1 µM
[20] = molecular target: Rho-associated protein kinase 1 (Homo sapiens) (UniProt Q13464); conditions: at 0.1 µM;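 further: values are mean percent inhibition of ROCK1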
Sequence of Rho-associated protein kinase 1 (Homo sapiens) (Q13464 2-1354 limits assumed): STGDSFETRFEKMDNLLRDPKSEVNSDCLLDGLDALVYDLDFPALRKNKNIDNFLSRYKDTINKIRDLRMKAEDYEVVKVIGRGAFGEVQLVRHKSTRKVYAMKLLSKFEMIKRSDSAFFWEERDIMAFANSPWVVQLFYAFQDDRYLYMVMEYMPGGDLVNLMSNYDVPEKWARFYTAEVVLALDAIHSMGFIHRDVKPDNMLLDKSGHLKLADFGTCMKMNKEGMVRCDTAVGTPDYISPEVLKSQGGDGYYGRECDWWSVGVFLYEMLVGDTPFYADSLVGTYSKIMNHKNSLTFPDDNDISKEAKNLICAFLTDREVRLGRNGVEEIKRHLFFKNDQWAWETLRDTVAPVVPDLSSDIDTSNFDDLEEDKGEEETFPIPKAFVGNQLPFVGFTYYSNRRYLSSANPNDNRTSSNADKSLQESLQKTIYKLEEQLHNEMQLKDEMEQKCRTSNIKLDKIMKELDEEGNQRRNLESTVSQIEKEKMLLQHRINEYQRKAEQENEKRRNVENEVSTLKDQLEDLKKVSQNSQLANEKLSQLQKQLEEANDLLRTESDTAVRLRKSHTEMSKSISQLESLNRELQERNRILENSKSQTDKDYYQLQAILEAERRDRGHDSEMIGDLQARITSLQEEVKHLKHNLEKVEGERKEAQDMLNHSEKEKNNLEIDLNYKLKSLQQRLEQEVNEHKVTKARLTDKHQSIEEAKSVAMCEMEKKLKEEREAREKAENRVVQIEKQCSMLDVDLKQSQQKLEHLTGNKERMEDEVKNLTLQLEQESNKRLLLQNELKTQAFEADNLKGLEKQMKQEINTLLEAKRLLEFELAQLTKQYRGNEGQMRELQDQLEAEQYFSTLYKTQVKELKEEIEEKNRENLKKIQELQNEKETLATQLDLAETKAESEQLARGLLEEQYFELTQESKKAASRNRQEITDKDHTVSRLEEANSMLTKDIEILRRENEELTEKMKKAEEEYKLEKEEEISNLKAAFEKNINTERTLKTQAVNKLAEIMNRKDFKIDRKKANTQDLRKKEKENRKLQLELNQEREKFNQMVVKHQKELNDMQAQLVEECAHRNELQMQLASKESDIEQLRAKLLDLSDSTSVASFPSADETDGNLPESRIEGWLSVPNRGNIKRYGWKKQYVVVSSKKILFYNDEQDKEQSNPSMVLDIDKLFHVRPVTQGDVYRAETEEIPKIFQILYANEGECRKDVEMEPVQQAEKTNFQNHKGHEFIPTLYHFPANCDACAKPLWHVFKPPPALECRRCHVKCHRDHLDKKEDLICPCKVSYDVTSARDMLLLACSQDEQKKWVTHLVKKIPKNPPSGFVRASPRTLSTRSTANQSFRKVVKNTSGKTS

SMILES	inhibition [1] [%]	inhibition [2] [%]	inhibition [3] [%]	inhibition [4] [%]	inhibition [5] [%]	inhibition [6] [%]	inhibition [7] [%]	inhibition [8] [%]	inhibition [9] [%]	inhibition [10] [%]	inhibition [11] [%]	inhibition [12] [%]	inhibition [13] [%]	inhibition [14] [%]	inhibition [15] [%]	inhibition [16] [%]	inhibition [17] [%]	inhibition [18] [%]	inhibition [19] [%]	inhibition [20] [%]
CN(c1ccc(NC(=O)Nc2ccc(OC(F)(F)F)cc2)cc1)c1ccnc(Nc2cccc(S(N)(=O)=O)c2)n1	2.99	0.52	-0.73	0.61	0.96	-0.08	0.69	2.95	4.48	3.68	3.78	3.1	3.42	-0.15	0.56	0.76	-0.82	0.6	0	-0.35
Nc1nccc(-c2c(-c3ccc(F)cc3)ncn2CCCN2CCOCC2)n1	6.84	3.1	3.21	2.24	3.31	3.01	7.42	4.07	5.03	5.14	4.5	4.8	4.86	4.04	4.99	2.72	3.95	2.51	5.13	2.49
COC(=O)Nc1nc2cc(Oc3ccc(NC(=O)Nc4cccc(Br)c4)cc3)ccc2[nH]1	0.29	1.23	0.06	1.7	1.69	0.71	2.06	2.15	4.31	4.58	4.58	2.07	3.88	1.83	2.02	0.8	2.14	1.95	1.14	2.54
